Experimental findings from ChEMBL document CHEMBL3988442, “University of Dundee, Small-Polar-MMV Screening Library” (2021) are described below.

Each structure is given as a SMILES string.

One assay deals with T1, Arginase-2, mitochondrial (Homo sapiens) (UniProt P78540).
T1 sequence (whole entry): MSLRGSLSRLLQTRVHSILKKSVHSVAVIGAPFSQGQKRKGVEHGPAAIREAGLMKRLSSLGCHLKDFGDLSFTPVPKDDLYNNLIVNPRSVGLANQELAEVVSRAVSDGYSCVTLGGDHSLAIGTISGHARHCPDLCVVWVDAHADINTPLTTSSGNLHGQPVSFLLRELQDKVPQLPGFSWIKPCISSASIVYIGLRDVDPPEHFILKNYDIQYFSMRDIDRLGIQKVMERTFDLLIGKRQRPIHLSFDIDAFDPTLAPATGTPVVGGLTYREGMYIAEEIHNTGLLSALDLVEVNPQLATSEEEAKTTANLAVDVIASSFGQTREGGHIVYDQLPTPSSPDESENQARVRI
Briefly: in vitro enzyme assay to detect the production of urea directly proportional to the activity of Arginase II. The class given is functional. Also on record: scale not given: in the data most compounds retested in dose-response had high values. The settings on record: 33.3 µM.
For the compound `Cc1ccccc1CNC(=O)CN1CCN(Cc2nccn2C)CC1`, the Percent Effect is -10.8%.

For the compound `CCC(=O)N1CCC2(CC1)c1nc[nH]c1CCN2S(C)(=O)=O`, the Percent Effect was determined as 23%.

In the case of `Cc1cc(C)n(-c2cncc(NCCNC(=O)CC3CCCC3)n2)n1`, the Percent Effect worked out at 1.24%.

Take `Cn1ccnc1CNC(=O)N(CCCO)C1CCCc2ccccc21` (stereo not given): the Percent Effect is -3.55%.

As to `Cc1cccc(CCC(=O)N2CCOCC2c2c(C)n[nH]c2C)c1` (stereo not given), the Percent Effect is -2.73%.

With `COc1ccc(CC(=O)N2CCCCC2Cn2cccn2)cc1OC` (stereo not given), the Percent Effect is -11.8%.

In the case of `O=C(c1ccc[nH]1)N1CCC2(CC1)C(=O)Nc1ccccc12`, the Percent Effect worked out at 4.22%.

For the compound `Cc1ccc(CN2CCCC3(COCCN(Cc4c[nH]nn4)C3)C2)o1` (stereo not given), the Percent Effect is -22.8%.

For the compound `CCSc1ccc(C(=O)Nc2c(C)nn(C(C)C)c2C)cn1`, the Percent Effect is -1.2%.

In the case of `N#CC1(C(=O)N2CCN(Cc3cscn3)CC2)CCCC1`, the Percent Effect was 2.66%.

For the compound `CN(C)C(CNC(=O)c1cc2c([nH]c1=O)CCCC2=O)c1ccsc1` (stereo not given), the Percent Effect is -0.554%.

For the compound `Cn1nccc1C1CCN(CC(O)c2cccc(F)c2)CC1` (stereo not given), the Percent Effect is -1.14%.

As for `CC(C)N1CCC(Cc2cnc(-c3cccc(C(=O)O)c3)cn2)C1` (stereo not given), the Percent Effect amounted to 1.62%.

With `Cc1cn2c(n1)CCC(NC(=O)CCn1cncn1)C2` (stereo not given), the Percent Effect was -2.88%.

On to `Cc1nc(CN(Cc2cccs2)C2CCS(=O)(=O)C2)oc1C` (stereo not given), for which the Percent Effect is 2.16%.

Turning to `c1csc(-c2nc(CN3CCOC(Cn4cccn4)C3)co2)c1` (stereo not given), the Percent Effect was -8.82%.

Regarding `CC1N(CC2CC2)C(=O)COC12CCN(Cc1nccs1)CC2` (stereo not given), the Percent Effect is -2%.

Take `Cc1nn(CC(=O)N2CCN(c3ccccc3F)CC2)c(C)c1Cl`: the Percent Effect is -24.8%.

In the case of `c1nc2c(c(C3CC3)n1)CCN(CC1CCOC1)CC2` (stereo not given), the Percent Effect was 3.5%.

For the compound `Cc1nc(CN2CCCC(NCCOc3ccccc3)C2)no1` (stereo not given), the Percent Effect was determined as 2.28%.

`COc1c(C2CCCN2C(=O)c2cc(Cl)c[nH]2)c(C)nn1C` (stereo not given): the Percent Effect worked out at 2.08%.

With `Cc1cc(C)c2cc(CNCc3ccccc3)c3nn(C)c(=O)n3c2c1`, the Percent Effect is -2.09%.

Take `CC(O)CN(CC(=O)NC(=O)NC1CC1)c1ccccc1` (stereo not given): the Percent Effect is -3.16%.

Take `Cc1cc(C)c2nc(CN3CCCC(c4cc[nH]n4)C3)cc(O)c2c1` (stereo not given): the Percent Effect stood at 0%.

Consider `CCOc1ncccc1NC(=O)c1cc(C)c(C)s1`, for which the Percent Effect was -2.21%.

`CN(C)CC(=O)N1Cc2nc(C(=O)NCc3ccncc3)oc2C1`: the Percent Effect was -49.3%.

Regarding `CCn1cnnc1CNC(=O)CCC(=O)c1ccc2c(c1)OCCO2`, the Percent Effect was -10%.

In the case of `CC(Oc1ccccc1C(F)(F)F)C(=O)NS(=O)(=O)C(C)C` (stereo not given), the Percent Effect was -2.92%.

For `Cn1c(C2CC2)nc2c1CCN(CC(=O)Nc1nncs1)C2`, the Percent Effect was -11.4%.

For the compound `N#Cc1ncn(CCC(=O)Nc2ccc(Cl)cc2F)n1`, the Percent Effect was -1.6%.

With `Cc1cn2c(n1)CCC(NC(=O)c1nc(C)ncc1Cl)C2` (stereo not given), the Percent Effect amounted to 1.05%.

Consider `CN(C)c1ncc(CN2CCOC(C(=O)Nc3ccccc3)C2)cn1` (stereo not given), for which the Percent Effect worked out at 71.6%.

Consider `CC(=O)Nc1cc(C(=O)N2CCOCC2c2ccc(C)o2)ccc1F` (stereo not given), for which the Percent Effect was -1.04%.

With `Cc1cnccc1CN1C[C@@H](O)[C@H](Oc2ccccc2)C1`, the Percent Effect was determined as 3.02%.

For `CC1=N[C@@]2(CC[C@@H]3CN(S(=O)(=O)N(C)C)C[C@@H]32)C(=O)N1CC(C)C`, the Percent Effect amounted to 4.78%.

In the case of `CCCS(=O)(=O)N1CCN(c2cc(-n3nc(C)cc3C)nc(C)n2)CC1`, the Percent Effect turned out to be 2.76%.

For `O=C(O)c1nnn(Cc2cccc(C(F)(F)F)c2)c1-c1cccnc1`, the Percent Effect was -10.4%.

`CC(C)(N)CN1CCC(c2nnc(CN3CCCC3)n2C2CC2)CC1`: the Percent Effect is 5.73%.

`Cc1cccc(CNC(=O)CNc2cc(CO)ccc2Cl)c1`: the Percent Effect stood at 1.18%.

With `COCC1CC2(CCN(Cc3cnn(C)c3)CC2)CN1c1ncccn1` (stereo not given), the Percent Effect was -5.52%.

A further assay addresses T2, Proteasome subunit beta (Trypanosoma cruzi) (UniProt O96673).
T2 sequence (whole entry): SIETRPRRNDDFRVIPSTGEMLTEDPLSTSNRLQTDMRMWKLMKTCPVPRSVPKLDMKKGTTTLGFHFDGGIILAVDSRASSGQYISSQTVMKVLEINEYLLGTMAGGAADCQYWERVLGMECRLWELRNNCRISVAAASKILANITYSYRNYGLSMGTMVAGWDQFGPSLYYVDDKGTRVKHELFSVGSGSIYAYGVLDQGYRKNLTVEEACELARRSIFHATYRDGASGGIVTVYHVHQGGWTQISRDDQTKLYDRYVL
Briefly: Trypanosoma cruzi proteasome chymotrypsin-like activity (TcProtChymo) assay. The assay is classed as functional. Also on record: scale not given: in the data most compounds retested in dose-response had high values. The following applies: 9.37 µM.
Consider `Cc1ccccc1CNC(=O)CN1CCN(Cc2nccn2C)CC1`, for which the Percent Effect was determined as 18.4%.

For the compound `CCC(=O)N1CCC2(CC1)c1nc[nH]c1CCN2S(C)(=O)=O`, the Percent Effect turned out to be 11.8%.

With `Cc1cc(C)n(-c2cncc(NCCNC(=O)CC3CCCC3)n2)n1`, the Percent Effect worked out at 8.67%.

With `Cn1ccnc1CNC(=O)N(CCCO)C1CCCc2ccccc21` (stereo not given), the Percent Effect was -3.36%.

Take `Cc1cccc(CCC(=O)N2CCOCC2c2c(C)n[nH]c2C)c1` (stereo not given): the Percent Effect is -2.84%.

Regarding `COc1ccc(CC(=O)N2CCCCC2Cn2cccn2)cc1OC` (stereo not given), the Percent Effect was 6.81%.

On to `O=C(c1ccc[nH]1)N1CCC2(CC1)C(=O)Nc1ccccc12`, for which the Percent Effect amounted to 10.7%.

On to `Cc1ccc(CN2CCCC3(COCCN(Cc4c[nH]nn4)C3)C2)o1` (stereo not given), for which the Percent Effect worked out at 0.855%.

Take `CCSc1ccc(C(=O)Nc2c(C)nn(C(C)C)c2C)cn1`: the Percent Effect turned out to be 4.71%.

For the compound `N#CC1(C(=O)N2CCN(Cc3cscn3)CC2)CCCC1`, the Percent Effect worked out at 3.19%.

Consider `CN(C)C(CNC(=O)c1cc2c([nH]c1=O)CCCC2=O)c1ccsc1` (stereo not given), for which the Percent Effect was found to be 2.51%.

Turning to `Cn1nccc1C1CCN(CC(O)c2cccc(F)c2)CC1` (stereo not given), the Percent Effect was 4.18%.

For `CC(C)N1CCC(Cc2cnc(-c3cccc(C(=O)O)c3)cn2)C1` (stereo not given), the Percent Effect is -3.59%.

For `Cc1cn2c(n1)CCC(NC(=O)CCn1cncn1)C2` (stereo not given), the Percent Effect came to 10.4%.

`Cc1nc(CN(Cc2cccs2)C2CCS(=O)(=O)C2)oc1C` (stereo not given): the Percent Effect is 6.85%.

Regarding `c1csc(-c2nc(CN3CCOC(Cn4cccn4)C3)co2)c1` (stereo not given), the Percent Effect stood at 9.01%.

In the case of `CC1N(CC2CC2)C(=O)COC12CCN(Cc1nccs1)CC2` (stereo not given), the Percent Effect was determined as 11.2%.

Regarding `Cc1nn(CC(=O)N2CCN(c3ccccc3F)CC2)c(C)c1Cl`, the Percent Effect came out at 25.5%.

As to `c1nc2c(c(C3CC3)n1)CCN(CC1CCOC1)CC2` (stereo not given), the Percent Effect worked out at 20.7%.

`Cc1nc(CN2CCCC(NCCOc3ccccc3)C2)no1` (stereo not given): the Percent Effect was 28.9%.

With `COc1c(C2CCCN2C(=O)c2cc(Cl)c[nH]2)c(C)nn1C` (stereo not given), the Percent Effect was determined as 4.31%.

In the case of `Cc1cc(C)c2cc(CNCc3ccccc3)c3nn(C)c(=O)n3c2c1`, the Percent Effect was determined as 10.3%.

Consider `CC(O)CN(CC(=O)NC(=O)NC1CC1)c1ccccc1` (stereo not given), for which the Percent Effect stood at 3.64%.

`Cc1cc(C)c2nc(CN3CCCC(c4cc[nH]n4)C3)cc(O)c2c1` (stereo not given): the Percent Effect worked out at 8.62%.

Turning to `CCOc1ncccc1NC(=O)c1cc(C)c(C)s1`, the Percent Effect was 11.1%.

On to `CN(C)CC(=O)N1Cc2nc(C(=O)NCc3ccncc3)oc2C1`, for which the Percent Effect turned out to be 14.4%.

For the compound `CCn1cnnc1CNC(=O)CCC(=O)c1ccc2c(c1)OCCO2`, the Percent Effect stood at 15.3%.

Take `CC(Oc1ccccc1C(F)(F)F)C(=O)NS(=O)(=O)C(C)C` (stereo not given): the Percent Effect came to 14.1%.

With `Cn1c(C2CC2)nc2c1CCN(CC(=O)Nc1nncs1)C2`, the Percent Effect was 3.72%.

Take `N#Cc1ncn(CCC(=O)Nc2ccc(Cl)cc2F)n1`: the Percent Effect was 18.4%.

On to `Cc1cn2c(n1)CCC(NC(=O)c1nc(C)ncc1Cl)C2` (stereo not given), for which the Percent Effect amounted to 8.49%.

Regarding `CN(C)c1ncc(CN2CCOC(C(=O)Nc3ccccc3)C2)cn1` (stereo not given), the Percent Effect is 18.6%.

`CC(=O)Nc1cc(C(=O)N2CCOCC2c2ccc(C)o2)ccc1F` (stereo not given): the Percent Effect worked out at 4.18%.

As for `Cc1cnccc1CN1C[C@@H](O)[C@H](Oc2ccccc2)C1`, the Percent Effect came to 3.28%.

Consider `CC1=N[C@@]2(CC[C@@H]3CN(S(=O)(=O)N(C)C)C[C@@H]32)C(=O)N1CC(C)C`, for which the Percent Effect was 13.3%.

With `CCCS(=O)(=O)N1CCN(c2cc(-n3nc(C)cc3C)nc(C)n2)CC1`, the Percent Effect amounted to 10.7%.

For `O=C(O)c1nnn(Cc2cccc(C(F)(F)F)c2)c1-c1cccnc1`, the Percent Effect came to 8.5%.

As for `CC(C)(N)CN1CCC(c2nnc(CN3CCCC3)n2C2CC2)CC1`, the Percent Effect is 15.5%.

Turning to `Cc1cccc(CNC(=O)CNc2cc(CO)ccc2Cl)c1`, the Percent Effect amounted to 11%.

`COCC1CC2(CCN(Cc3cnn(C)c3)CC2)CN1c1ncccn1` (stereo not given): the Percent Effect was found to be 11.7%.
